Screening results: PubChem, National Center for Advancing Translational Sciences (NCATS)
TDP1 inh: blocks human tyrosyl-DNA phosphodiesterase 1. Q9NUW8. recombinant TDP1, AlphaScreen DNA substrate cleavage. Potency, µM (series often up to 130 µM), without a hit: top-dose activity change, negative = inhibition, most hits filed as inhibitors. actives 0.28% (n = 350,000). AID 485290; note: potency is the fitted concentration of half-maximal effect; % is set by controls: 0 for no effect and ±100 for the full control effect; nearly all actives have a fitted effect of over 40% in size
Target sequence (Q9NUW8 whole entry, looked up): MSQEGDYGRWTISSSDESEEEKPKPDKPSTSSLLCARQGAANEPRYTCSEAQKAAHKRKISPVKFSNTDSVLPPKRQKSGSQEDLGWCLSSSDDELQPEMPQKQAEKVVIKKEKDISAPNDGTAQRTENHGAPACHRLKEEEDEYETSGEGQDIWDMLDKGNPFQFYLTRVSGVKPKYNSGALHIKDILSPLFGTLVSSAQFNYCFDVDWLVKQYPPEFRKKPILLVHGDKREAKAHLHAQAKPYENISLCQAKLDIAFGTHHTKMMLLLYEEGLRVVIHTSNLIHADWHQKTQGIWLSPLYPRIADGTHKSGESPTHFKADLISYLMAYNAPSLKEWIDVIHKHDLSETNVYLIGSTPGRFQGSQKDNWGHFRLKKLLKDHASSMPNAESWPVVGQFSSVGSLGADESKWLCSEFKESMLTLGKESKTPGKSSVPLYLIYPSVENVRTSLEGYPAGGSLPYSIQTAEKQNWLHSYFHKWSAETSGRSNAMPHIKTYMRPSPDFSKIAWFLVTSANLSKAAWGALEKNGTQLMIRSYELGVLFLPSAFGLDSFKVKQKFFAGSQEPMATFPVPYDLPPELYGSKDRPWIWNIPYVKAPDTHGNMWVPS
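Here, a 5' biotin and 3' phosphotyrosine-FITC DNA oligonucleotide reports Tdp1 activity: intact substrate bridges AlphaScreen beads, while cleavage leaves a 3' phosphate and drops signal. All incubations at room temperature.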
DT40 TDP1 no CPT: qHTS for Inhibitors of human tyrosyl-DNA phosphodiesterase 1 (TDP1): qHTS in cells in absence of CPT; DT40 Tdp1-/- hTDP1 cells, no CPT, ATP luminescence, 48 h; Potency, µM (titrated, usually from 46.2 µM), inactives show top-dose activity change, negative = growth inhibition, actives largely listed as inhibitors; actives 15% (n = 420,000); note: potency is the fitted concentration of half-maximal effect; % is set by controls: 0 for no effect and ±100 for the full control effect; nearly all actives have a fitted effect of over 55% in size
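Chicken DT40 Tdp1-/- cells stably complemented with human TDP1 were seeded at 400 cells/well with DMSO in place of 20 nM camptothecin. After compound pinning, cells grew at least 48 hr at 37 °C; viability read by CellTiter-Glo luminescence.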
HepG2 viability: kills HepG2 cells in TGF-b inhibitor counter-screen. Potency, µM (doses to about 46.1 µM), for inactives: at the highest dose activity change, negative = cytotoxicity, most hits filed as cytotoxic. HepG2 CAGA-GFP viability, ATP luminescence, 18 h. AID 588856. actives 0.76% (n = 410,000); note: potency is the fitted concentration of half-maximal effect
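HepG2 CAGA-GFP cells (1000/well, DMEM with 1% FBS) received compound, then TGF-beta at 500 pg/mL final, and were incubated 18 hours at 37 degrees C. Viability was read by CellTiter-Glo luminescence. Media-only wells were set as complete cell-killing and DMSO as no toxicity.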
DT40 TDP1 CPT: growth inhibition of DT40 Tdp1-/-;hTDP1 cells with camptothecin (screen for TDP1 inhibitors). chicken DT40 Tdp1-/-;hTDP1 cells + 20 nM CPT, ATP luminescence, 48 h. Potency, µM (top dose mostly 46.2 µM), inactives show at the top dose activity change, negative = growth inhibition, most hits filed as inhibitors. actives 12% (n = 420,000); note: potency is the fitted concentration of half-maximal effect; % is set by controls: 0 for no effect and ±100 for the full control effect; nearly all actives have a fitted effect of over 55% in size
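Cell growth measured by CellTiter-Glo luminescence after a minimum 48 h, 37 C compound exposure with 20 nM CPT in Tdp1-knockout DT40 cells stably expressing hTDP1, seeded 400/well; qHTS titration format.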
IL-1B inflam inh: blocks inflammasome-driven IL-1 beta release | THP-1 LPS/ATP IL-1B secretion, AlphaLISA, 16 h; stronger effect = lower value | activity change, % at 57.5 µM | actives 4.7% (n = 360,000) | AID 743279; in the data active = activity change below about -50%; inconclusive = mostly about -30% to -49%; note: % is set by controls: 0 for no effect and ±100 for the full control effect
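THP-1 cells pretreated 1 hr with compounds (up to 57.5 uM final), then stimulated with LPS (250 ng/mL final) plus ATP (1.25 mM final); secreted IL-1B measured by AlphaLISA after 16 hr, decreased signal indicating inhibition.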
TGFb SMAD3 inh: inhibitors of TGF-b signaling | Potency, µM (top dose mostly 46.1 µM), for the others: at the top dose activity, negative = inhibition, usual class: inhibitors | AID 588855 | actives 1.2% (n = 410,000) | HepG2 CAGA-GFP TGF-b/SMAD3 reporter, GFP fluorescence, 18 h; TGF-beta stimulated, 500 pg/mL final; note: potency is the fitted concentration of half-maximal effect; % is set by controls: 0 for no effect and ±100 for the full control effect; nearly all actives have a fitted effect of over 65% in size
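TGF-beta reporter screen: HEPG2 CAGA-GFP, 1% FBS, 500 pg/mL TGF-beta final, 18 h; per-cell GFP summed per well; curves fitted and categorized by class.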
* marks the source's active call; other numbers are inactive results; i = inactive; ? = inconclusive; · = no result shown; [ ] = another dose, or the depositor's remark. Shown are actives, neighbours in structure and some others; about 18% of the full set was active somewhere. Unless noted, calls come from the whole dose curve; as a rule, active = well fitted curve in the direction sought with a large enough effect; inconclusive = small, poorly fitted or top-dose-only effect, or another doubt; inactive = no such curve, though single readings can be large; an effect the other way counts as inactive or inconclusive.

SMILES | TDP1 inh | DT40 TDP1 no CPT | HepG2 viability | DT40 TDP1 CPT | IL-1B inflam inh | TGFb SMAD3 inh
Cc1cnc(/C=C/c2ccc(N(C)C)cc2)cn1 | · | 2.8µM* | -28% | 3.2µM* | · | -27%
CCOC(=O)C1=C(C)NC(=O)NC1c1ccc2c(c1)OCO2 (configuration not stated) | -6% | -3% | 4% | -1% | -11 | -2%
COc1ccc2c(c1OC)C(=O)N1c3ccccc3C(=O)N(c3ccc(F)cc3)C21 (configuration not stated) | 6% | 12µM* | 8% | ? | -15 | -3%
COc1ccc(C(O)c2ncc(-c3cccc(OC)c3)[nH]2)cc1 (configuration not stated) | · | -22% | -5% | -7% | -5 | -8%
Cc1nc2c(-c3ccc(F)cc3)c(C)nn2c(C)c1CCC(=O)N1CCC(Cc2ccccc2)CC1 | -6% | 23µM* | -10% | ? | -11 | ?
COc1ccc(-c2nc3ccc(C)cn3c2NCc2ccc3c(c2)OCO3)cc1 | -2% | ? | -8% | -8% | -3 | -6%
CCN(CC)CCN1CCN(c2cnc(C)cn2)CC1 | · | 3% | 2% | -11% | -9 | 9%
Cc1cc(C(=O)C[N+]2(C)CCOCC2)c(C)n1-c1ccc(Br)cc1 | 3% | ? | 2% | ? | -69* | 6%
CC(C)(C)NC(=O)COC(=O)c1ccccc1NC(=O)c1ccco1 | 5% | -4% | -30% | 3% | 52 | 1%
CCn1c(SCc2cccc(Br)c2)nnc1-c1nonc1NC(C)=O | 3% | 23µM* | -20% | 18µM* | · | ?
CCN(CC)S(=O)(=O)c1ccc(N2CCCC2)c(NC(=O)CN2C(=O)NC3(CCCC3)C2=O)c1 | -6%[0.505 µM] | 2% | 9% | 3% | 3 | -7%
Fc1ccc(NCc2ccccc2-c2nnc(-c3ccccc3Cl)o2)cc1Cl | 0% | ? | -3% | ? | · | -19%
CCCCc1c(-c2ccccc2OC)ncn1CCc1ccccc1OC | · | 8.2µM* | · | 12µM* | -100* | ·
COC(=O)c1sccc1S(=O)(=O)N(CC(=O)Nc1cc(C)ccc1C)c1ccc(C)c(C)c1 | 5% | 21µM* | -35% | 21µM* | · | ?
CCOC(=O)c1c(-c2ccccc2)csc1NC(=O)c1cc(-c2ccc(Br)cc2)on1 | 4% | -13% | 8% | 7% | · | 5%
C/C(=N\NC(=O)COc1cc(C)cc(C)c1)c1cccc(NC(=O)C2CCC2)c1 | 4% | -19% | 5% | -17% | ? | 9%
CCc1ccc(NC(=O)N2CCN(c3ccc(F)cc3)CC2)cc1 | · | 26µM* | -42% | ? | -20 | -25%
CN(CC(=O)Nc1ccccc1Br)C(=O)CN1CCN(Cc2cccc(Cl)c2)CC1 | 3% | ? | 0% | ? | -12 | -19%
CCN1CCN(C(=O)Cn2ncc3c4ccccc4n(Cc4c(C)cc(C)cc4C)c3c2=O)CC1 | 0% | 16µM* | -96% | ? | · | 16µM*
COc1cc(NC(=O)CN2CCCN(Cc3cccc(F)c3)S2(=O)=O)cc(OC)c1 | 5% | ? | -19% | ? | · | 8%
CCOC(=O)c1c(NC(=O)/C=C/C(=O)O)sc(C)c1-c1ccc(C)c(C)c1 | 3% | ? | -104% | ? | -95* | ?
O=C(NCC(c1ccco1)N1CCOCC1)c1c(F)cccc1F (configuration not stated) | · | -8% | -8% | 13% | 17 | 4%
CCN1C[C@@H]2[C@@H]3C(=O)N(Cc4ccccc4)C(=O)[C@@H]3[C@](C)(C1=O)N2C(=O)c1ccc(Br)cc1 | · | -11% | 3% | -17% | -6 | -9%
COc1ccc(Cn2c(=O)[nH]c3cc(C(=O)N4CCN(c5ccc(OC)cc5)CC4)ccc3c2=O)cc1 | 14% | ? | -25% | -3% | 11 | -12%
COc1ccc2c(CN(C)c3ccccc3)cc(=O)oc2c1 | 10% | ? | 0% | 29µM* | -3 | -3%
SMILES | TDP1 inh | DT40 TDP1 no CPT | HepG2 viability | DT40 TDP1 CPT | IL-1B inflam inh | TGFb SMAD3 inh
CCc1ccc(C(=O)/C=C/c2cnn(C)c2C)s1 | 8% | -23% | -28% | ? | ? | 0%
CC(C)c1cc(-c2nc(-c3ccc(Br)cc3)no2)n[nH]1 | -3% | ? | -66% | ? | · | ?
O=C1NC[C@H](Cc2ccc(O)cc2)N(C[C@@H]2CCCN2C[C@H](Cc2ccccc2)N2C[C@H](Cc3ccc(O)cc3)N(CC3CCCCCC3)C(=O)C2=O)C1=O | · | ? | · | ? | -56* | ·
O=[N+]([O-])c1ccc(N2CCN(CC3CCCCC3)CC2)cc1 | · | ? | -24% | ? | 31 | ?
Cc1ccc(NC(=S)Nc2ccccn2)cc1C | 1% | 16µM* | -24% | 23µM* | 57 | -1%
CCCCCOc1ccccc1CN1C(=O)C(=O)c2cc(C)ccc21 | 10% | 5.2µM* | -18% | 13µM* | · | -7%
CC1=C(C(=O)OC2CCCCCCC2)C(c2ccc(O)cc2)NC(=O)N1 (configuration not stated) | 0% | ? | -44% | ? | -55* | -21%
Nc1nc(N)c2c(Oc3ccc(F)cc3)cccc2n1 | · | 1.8µM* | -50% | 13µM* | · | 13µM*
O=[N+]([O-])c1cc(-n2cnnn2)ccc1N1CCC(Cc2ccccc2)CC1 | 11% | 9.2µM* | -14% | 23µM* | -24 | 10%
Cc1nc2ccn(Cc3ccco3)c(=O)c2cc1C(=O)NCc1ccc(F)cc1 | 2% | -23% | 2% | -11% | · | -23%
CC1CCC(NC(=O)CCNS(=O)(=O)c2ccc3c(c2)CCC(=O)N3)CC1 (configuration not stated) | 3% | -3% | -49% | -16% | -10 | -5%
COc1ccc(C2CC(c3ccccc3)=NN2C(=O)CSc2ncn[nH]2)cc1 (configuration not stated) | 4% | -15% | -5% | ? | -71* | -1%
O=C(CSc1nnc(-c2c[nH]c3ccccc23)o1)N1CCCCC1 | 6% | ? | -2% | -29% | -11 | -2%
